# Assay results from PubChem BioAssay (NCATS).
# Records with an inconclusive call do not appear. Entries that show only a call come without a potency. A number with no mark means an inactive call. Calls of active or inactive are those of the source. Calls follow the shape of the dose curve; as a rule, active = well fitted curve in the direction sought with a large enough effect; inconclusive = small, poorly fitted or top-dose-only effect, or another doubt; inactive = no such curve, though single readings can be large; an effect the other way counts as inactive or inconclusive.
# Tests used:
# [1] = system: HaCat; assay: Cytotoxic Profiling of Annotated Libraries Using Quantitative High-Throughput Screening (AID 1296008); conditions: Five cell lines viability, CellTiter-Glo ATP luminescence, 48-72 h; max response: hits give low values; also: nearly all actives have a fitted effect of over 60% in size; also: potency is read from the fitted curve at half-maximal effect
# Method in brief: (§1)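 Cytotoxicity was measured as CellTiter-Glo ATP luminescence, read after 10 min at room temperature. Compound treatment of the cells lasted 48 or 72 hr at 37 degrees Celsius in a qHTS format.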
# [2] = system: KB-3-1; assay: as above; conditions: Five cell lines viability, CellTiter-Glo ATP luminescence, 48-72 h; max response: hits give low values
# Method in brief: as §1
# [3] = system: C33A; assay: Primary qHTS to identify gynecologic anti-cancer compounds using libraries of approved drugs and bioactive compounds (AID 1345084); conditions: Gynecologic cancer cell panel viability, ATPlite luminescence, 48 h; series mostly up to 57.5 µM; also: nearly all actives have a fitted effect of over 55% in size; also: potency is read from the fitted curve at half-maximal effect
# Method in brief: (§2)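 Cells, 1,000 per well, plated 16 h, then exposed 48 h at 37 C to compounds. Viability by ATPlite luminescence after 15 min at room temperature.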
# [4] = system: CAOV3; assay: as above; conditions: Gynecologic cancer cell panel viability, ATPlite luminescence, 48 h; series mostly up to 57.5 µM
# Method in brief: as §2
# [5] = system: Es-2; assay: as above; conditions: Gynecologic cancer cell panel viability, ATPlite luminescence, 48 h; series mostly up to 57.5 µM
# Method in brief: as §2
# [6] = system: JEG-3; assay: as above; conditions: Gynecologic cancer cell panel viability, ATPlite luminescence, 48 h; series mostly up to 57.5 µM
# Method in brief: as §2
# [7] = system: OV90; assay: as above; conditions: Gynecologic cancer cell panel viability, ATPlite luminescence, 48 h; series mostly up to 57.5 µM
# Method in brief: as §2
# [8] = system: CASKI; assay: as above; conditions: Gynecologic cancer cell panel viability, ATPlite luminescence, 48 h; series mostly up to 57.5 µM
# Method in brief: as §2
# [9] = system: HeLa; assay: as above; conditions: Gynecologic cancer cell panel viability, ATPlite luminescence, 48 h; series mostly up to 57.5 µM
# Method in brief: as §2
# [10] = system: Hek293T; assay: as above; conditions: Gynecologic cancer cell panel viability, ATPlite luminescence, 48 h, control line for the selectivity index; series mostly up to 57.5 µM
# Method in brief: as §2
# [11] = system: NIH3T3; assay: Cytotoxic Profiling of Annotated Libraries Using Quantitative High-Throughput Screening (AID 1296008); conditions: Five cell lines viability, CellTiter-Glo ATP luminescence, 48-72 h; max response: hits give low values; also: nearly all actives have a fitted effect of over 60% in size; also: potency is read from the fitted curve at half-maximal effect
# Method in brief: as §1
# [12] = system: HACAT; assay: qHTS assay to identify novel small-molecules to repurpose for Merkel cell carcinoma treatment (AID 1296009); conditions: MCC and control cell lines, CellTiter-Glo viability, 72 h; series mostly up to 44.8 µM; also: nearly all actives have a fitted effect of over 60% in size
# Method in brief: (§3)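 Cell viability measured by CellTiter-Glo following 72 hr compound treatment at 37 degree celsius, with NPC and MIPE libraries tested in 8- and 11-point concentration series.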
# [13] = system: MCC-13; assay: as above; conditions: MCC and control cell lines, CellTiter-Glo viability, 72 h; series mostly up to 46 µM
# Method in brief: as §3
# [14] = system: MCC-26; assay: as above; conditions: MCC and control cell lines, CellTiter-Glo viability, 72 h; series mostly up to 46 µM
# Method in brief: as §3
# [15] = system: MKL-1; assay: as above; conditions: MCC and control cell lines, CellTiter-Glo viability, 72 h; series mostly up to 46 µM
# Method in brief: as §3
# [16] = system: MKL-2; assay: as above; conditions: MCC and control cell lines, CellTiter-Glo viability, 72 h; series mostly up to 46 µM
# Method in brief: as §3
# [17] = system: UISO; assay: as above; conditions: MCC and control cell lines, CellTiter-Glo viability, 72 h; series mostly up to 46 µM
# Method in brief: as §3
# [18] = system: WaGa; assay: as above; conditions: MCC and control cell lines, CellTiter-Glo viability, 72 h; series mostly up to 46 µM
# Method in brief: as §3
# [19] = system: HEK293T; assay: as above; conditions: MCC and control cell lines, CellTiter-Glo viability, 72 h; at 44.8 µM (top of the series) unless noted
# Method in brief: as §3
# [20] = system: NIH3T3; assay: as above; conditions: MCC and control cell lines, CellTiter-Glo viability, 72 h; at 44.8 µM (top of the series) unless noted
# Method in brief: as §3
structure (smiles),measurement,setting,value
CC(C)(C)Nc1nc(Nc2ccc(C(N)=O)cc2)cc(N)c1C#N,max response,[1],-5.65%
same,Potency,[2],5.8 µM (active)
same,Potency,[3],25.1 µM (active)
same,Potency,[4],inactive
same,Potency,[5],inactive
same,Potency,[6],inactive
same,Potency,[7],inactive
C=C(C)C(=O)O[C@H]1C[C@@](C)(O)C(=O)CC(O)/C(C)=C\[C@H]2OC(=O)C(=C)[C@H]12 (stereo partly drawn),max response,[1],-1.1%
same,outcome,[2],inactive
same,Potency,[3],inactive
same,Potency,[4],inactive
same,Potency,[8],inactive
same,Potency,[9],inactive
same,Potency,[10],inactive
same,Potency,[6],inactive
same,Potency,[7],inactive
COc1cc(O)cc(C)c1C(=O)O[C@@H]1[C@H](O)[C@@H](CO)O[C@H]1n1ccc(=O)[nH]c1=O,max response,[1],-4.84%
same,max response,[2],-16.4%
same,Potency,[3],inactive
same,Potency,[4],inactive
same,Potency,[8],inactive
same,Potency,[9],inactive
same,Potency,[6],inactive
same,Potency,[7],inactive
C=C1C(=O)O[C@H]2C1[C@H](OC(=O)/C(=C/CO)COC(=O)/C(C)=C/CO)CC(=C)[C@@H]1CC(=O)[C@@H](C)[C@@H]12 (stereo partly drawn),max response,[1],-52.7%
same,max response,[2],-3.1%
same,Potency,[4],inactive
same,Potency,[8],inactive
same,Potency,[9],inactive
same,Potency,[10],inactive
same,Potency,[7],inactive
Cc1cc(N(C)C)ccc1-c1nc2ccc(-c3nc4ccc(N5CCN(C)CC5)cc4[nH]3)cc2[nH]1,max response,[1],-16.4%
same,Potency,[2],23.1 µM (active)
same,Potency,[3],inactive
same,Potency,[5],inactive
same,Potency,[9],inactive
same,Potency,[10],inactive
same,Potency,[6],inactive
same,Potency,[7],inactive
COc1ccc(-c2cnc(-c3cccc4c3-c3ccccc3C4=O)o2)cc1,max response,[1],-2.01%
same,Potency,[2],0.0709 µM (active)
same,Potency,[4],inactive
same,Potency,[5],0.158 µM (active)
same,Potency,[9],0.199 µM (active)
same,Potency,[6],2 µM (active)
O=C1NC(=O)C(c2cn(-c3ccccc3)nc2-c2ccc(F)cc2)N1 (stereo not drawn),Potency,[1],16.4 µM (active)
same,outcome,[2],inactive
same,Potency,[3],inactive
same,Potency,[8],inactive
same,Potency,[5],inactive
same,Potency,[9],inactive
same,Potency,[10],inactive
same,Potency,[6],inactive
same,Potency,[7],inactive
CCN(CC)c1ccc2c(O)c(C=Nc3ccc(CC(=O)O)c(-c4c5c(nc6ccccc46)CCC(C(=O)NN)C5)c3)c(=O)oc2c1 (stereo not drawn),Potency,[2],5.8 µM (active)
CCC(C(=O)O)c1ccc(N2Cc3ccccc3C2=O)cc1 (stereo not drawn),outcome,[1],inactive
same,max response,[11],3.06%
same,Potency,[12],inactive
same,outcome,[13],inactive
same,outcome,[14],inactive
same,Potency,[15],inactive
same,Potency,[16],inactive
same,Potency,[17],inactive
same,Potency,[18],inactive
same,Potency,[3],inactive
same,Potency,[4],inactive
same,Potency,[8],inactive
same,Potency,[5],inactive
same,Potency,[9],inactive
same,Potency,[10],inactive
same,Potency,[6],inactive
C=C(C)C1CCC2(C(=O)O[C@@H]3O[C@H](CO[C@@H]4O[C@H](CO)[C@@H](O)[C@H](O)[C@H]4O)[C@@H](O)[C@H](O[C@@H]4O[C@@H](C)[C@H](O)[C@@H](O)[C@H]4O)[C@H]3O)CCC3(C(=O)O)C(CCC4C5(C)CCC(O)C(C)(C)C5CCC43C)C12 (stereo partly drawn),outcome,[2],inactive
same,outcome,[11],inactive
same,outcome,[19],inactive [at 9.27 µM]
same,outcome,[20],inactive [at 9.27 µM]
same,"activity change, negative = cytotoxicity",[3],-9.37% [at 11.6 µM]
same,"activity change, negative = cytotoxicity",[4],-3.74% [at 11.6 µM]
same,"activity change, negative = cytotoxicity",[8],13.9% [at 11.6 µM]
same,"activity change, negative = cytotoxicity",[5],1.26% [at 11.6 µM]
same,"activity change, negative = cytotoxicity",[9],-0.105% [at 11.6 µM]
same,"activity change, negative = cytotoxicity",[10],-3.68% [at 11.6 µM]
same,"activity change, negative = cytotoxicity",[6],18.7% [at 11.6 µM]
same,"activity change, negative = cytotoxicity",[7],15.5% [at 11.6 µM]
C=C(C)C(=O)OC1CC2(C)OC(=CC2=O)C(=C)CC2OC(=O)C(COC)C12 (stereo not drawn),max response,[1],-21.9%
same,max response,[2],-15.6%
same,Potency,[9],inactive
same,Potency,[6],inactive
same,Potency,[7],inactive
COc1cc(-c2ncn(/C=C\C(=O)OC(C)C)n2)cc(C(F)(F)F)c1,Potency,[1],2.06 µM (active)
same,Potency,[2],1.84 µM (active)
same,Potency,[5],0.891 µM (active)
same,Potency,[9],15.8 µM (active)
CCN1CCN(Cc2ccc(NC(=O)Nc3ccc(Oc4cc(NC)ncn4)cc3)cc2C(F)(F)F)CC1,Potency,[2],6.51 µM (active)
same,max response,[11],-75.2%
O=C(O)c1ccccc1NC(=O)N1CCC(c2ccccc2C(F)(F)F)CC1,max response,[2],-2.67%
same,outcome,[11],inactive
same,outcome,[19],inactive
same,outcome,[20],inactive
same,Potency,[3],inactive
same,Potency,[4],inactive
same,Potency,[8],inactive
same,Potency,[5],inactive
same,Potency,[9],inactive
same,Potency,[10],inactive
same,Potency,[6],inactive
same,Potency,[7],inactive
CCOCCOC(=O)/C=C/c1ccc(OC)cc1,max response,[1],-19.2%
same,max response,[11],-3.67%
same,outcome,[19],inactive
same,outcome,[13],inactive
same,outcome,[14],inactive
same,Potency,[15],inactive
same,Potency,[16],inactive
same,Potency,[17],inactive
same,Potency,[18],inactive
same,Potency,[3],inactive
same,Potency,[4],inactive
same,Potency,[8],inactive
same,Potency,[5],inactive
same,Potency,[9],inactive
same,Potency,[10],inactive
same,Potency,[6],inactive
same,Potency,[7],inactive
CC(C)N(CCCCOCC(=O)NS(C)(=O)=O)c1cnc(-c2ccccc2)c(-c2ccccc2)n1,outcome,[1],inactive
same,max response,[11],-0.443%
same,Potency,[12],inactive
same,outcome,[19],inactive
same,Potency,[3],inactive
same,Potency,[4],inactive
same,Potency,[8],inactive
same,Potency,[5],inactive
same,Potency,[9],inactive
same,Potency,[10],inactive
same,Potency,[6],inactive
same,Potency,[7],inactive
CC(NC(=O)C(O)C(C)C)C(=O)NC1C(=O)N(C)CCc2ccccc21 (stereo not drawn),outcome,[2],inactive
same,outcome,[11],inactive
same,outcome,[19],inactive
same,outcome,[20],inactive
same,Potency,[3],inactive
same,Potency,[4],inactive
same,Potency,[8],inactive
same,Potency,[5],inactive
same,Potency,[9],inactive
same,Potency,[10],inactive
same,Potency,[6],inactive
same,Potency,[7],inactive
COc1ncc(Nc2ncc([C@H](C)N3CCN(S(C)(=O)=O)CC3)cc2-c2nc(C)nc(N)n2)cc1F,Potency,[1],0.146 µM (active)
same,Potency,[2],6.51 µM (active)
same,Potency,[8],1 µM (active)
same,Potency,[5],inactive
same,Potency,[10],0.794 µM (active)
same,Potency,[7],inactive
